The compounds below were run against AMP-activated protein kinase, AMPK (Homo sapiens) (UniProt P54646+O43741+P54619+Q9UGJ0+Q9Y478+Q13131+Q9UGI9) (assay: AMP-dependent Kinase enzyme assay. An in vitro enzyme assay that detects ADP turnover that is directly proportional to AMPK activity. This uses naive AMPK that is activated during the assay with MK-8722). Settings: 30 µM.
Type: functional
Parameters: scale not given: direction of the effect not stated beside the values

SMILES	Percent Effect
O=C(c1cncc(NCC2COc3ccccc3C2)n1)N1CCCC1 (stereo not given)	8.04%
Cc1cc(C(=O)NC(C)CC(=O)c2ccco2)[nH]n1 (stereo not given)	2.92%
CCc1cc(N2CCC(NCCc3nc(C)c(C)s3)CC2)nc(C)n1	4.15%
CCCc1ccc(CN2CCC3(CCC(=O)N(C(C)C(=O)O)C3)CC2)o1 (stereo not given)	31.1%
O=c1cc(N2CCCCC2)cnn1Cc1noc(C2CCCO2)n1 (stereo not given)	4.71%
O=S(=O)(c1cn[nH]c1)N1CCCC(O)(CN2CCOCC2)CC1 (stereo not given)	13.3%
CN(Cc1nnnn1C1CC1)CC1COc2ccccc2O1 (stereo not given)	4.32%
Cc1cc(COC(=O)[C@@H]2Cc3ccccc3CN2S(C)(=O)=O)no1	27.9%
O=C(NCCCc1nnc2ccccn12)c1ccccc1C1CCNC1 (stereo not given)	1.24%
CN(CCCc1cnn(C)c1)Cc1cc2n(n1)CCNC2	-4.86%
COCCN1CCN(Cc2coc(-c3ccccc3Cl)n2)CC1	-1.56%
CCc1ccc(NC(=O)CCN2CC(n3nc(C)cc3C)C2)cc1	-4.58%
COC(=O)N1CCCCC1C(=O)N1CCC(c2ccncc2)CC1 (stereo not given)	1.07%
COc1coc(CN2CCCC3(CCC(=O)N(C4CC4)C3)C2)cc1=O (stereo not given)	-2.13%
N[C@H]1CN(C(=O)c2ccc3[nH]c(CO)nc3c2)C[C@@H]1c1ccccc1	3.57%
Cc1cccc(C)c1Nc1noc2c1CN(C(=O)c1c[nH]nc1C)CC2	6.37%
CC(C)c1nc(C2CCCN2CCNS(C)(=O)=O)no1 (stereo not given)	9.75%
Cc1cc(CN2CCC(C3CCN(CCc4ccccc4)C3)CC2)[nH]n1 (stereo not given)	-5.07%
CCC(C)(CC(=O)OC)NCc1cc(C)on1 (stereo not given)	-1.46%
O=C(C1CCCN(c2nc3ccccc3cc2CO)C1)N1CCCC1 (stereo not given)	9.42%

Source: ChEMBL document CHEMBL3988442, “University of Dundee, Small-Polar-MMV Screening Library” (2021)
